# According to PubChem BioAssay (NCI):
# Compounds without any hit were thinned out: in the full panel of roughly 83,000, 20% have a hit.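 Plates (96-well) were seeded with cells, treated with compound at one concentration, and incubated for 48 hours before percent growth was determined.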 The source made the active and inactive calls. Rule for the calls: active = growth percent below 10; inactive = the rest.
# System: HT29 colon
# Experiment: NCI-60 one-dose screen, 48 h (100 = growth as untreated, 0 = no growth, -100 = all killed)
# Conditions: 10 µM
row,Structure (SMILES),growth
1,CS(=O)(=O)Nc1ccc(-c2ccc3c(c2)ncn3-c2ccc(NC(=O)Nc3ccc(Cl)c(C(F)(F)F)c3)cc2)cc1,-84.1% (active)
2,O=c1nc(-c2ccccc2)cc(-c2cc3ccccc3nc2Cl)[nH]1,-42.5% (active)
3,COc1cccc(/C=C2\N=C(C)N(CCc3ccc(S(N)(=O)=O)cc3)C2=O)c1,108% (inactive)
4,O=S(=O)(Nc1ncccn1)c1ccc(-n2c(-c3ccccc3)nc(-c3ccccc3)c2-c2ccccc2)cc1,105% (inactive)
5,Cc1ccc(-c2nc(Nc3ccc(S(N)(=O)=O)cc3)c3ccccc3n2)cc1,14.6% (inactive)
6,COc1ccc(C(C)=C(c2ccc(OCCCN(C)C)cc2)c2ccc(OCCCN(C)C)cc2)cc1,-94.3% (active)
7,COC[C@@H](CC(C)C)N=C1NC(=O)/C(=C/c2ccc3ncsc3c2)N1,-14.7% (active)
8,Cc1ccc(-c2nc3ccc(C(=O)N=Nc4c(O)[nH]c5ccc(Cl)cc45)cc3[nH]2)cc1,13.2% (inactive)
9,COc1cccc(/C=N/NC(=O)c2ccc3nc(-c4ccc(Cl)cc4)[nH]c3c2)c1O,-79.7% (active)
10,N#Cc1ccc(-c2nn(-c3ccc(C(=O)O)cc3)cc2CNc2ccc(Oc3ccccc3)cc2)cc1,34.4% (inactive)
11,CC(=O)c1ccc(Nc2nc(SCCC(C)C)nc(-c3ccc(F)cc3)c2C#N)cc1,47.9% (inactive)
12,Cc1cc(C)nc(NS(=O)(=O)c2ccc(N/C(N)=N/c3nccc(-c4ccccc4)n3)cc2)n1,83.5% (inactive)
13,COc1cccc(-c2ccnc(/N=C(\N)Nc3ccc(S(=O)(=O)Nc4nc(C)cc(C)n4)cc3)n2)c1,106% (inactive)
14,CC(=O)C1=C(C)NC(SCC(=O)Nc2ccc(S(=O)(=O)Nc3cc(C)on3)cc2)=NC1c1ccccc1 (stereo not drawn),110% (inactive)
15,COc1cccc2nc(Nc3ccc(F)c(NC(=O)c4ccc(CN5CCN(C)CC5)c(C(F)(F)F)c4)c3)ccc12,-30.2% (active)
16,CNCc1cccc2c1OCCCCCC[C@@](C)(O)CC1(CC1)S(=O)(=O)c1ccc(cc1)-c1cnc(N)c(n1)C(=O)N2,-87% (active)
17,CN(C)c1ccc(/C=C/c2nc3ccccc3c(=O)n2CC(=O)Nc2ccccc2)cc1,63.6% (inactive)
18,O=C1CCC(N2Cc3c(C#CCCCNC(=O)c4ccc(NC(=O)[C@@H]5NC6(CCCCC6)[C@@]6(C(=O)Nc7cc(Cl)ccc76)[C@H]5c5cccc(Cl)c5F)cc4)cccc3C2=O)C(=O)N1 (stereo partly drawn),51.5% (inactive)
19,O=C(N/N=C/c1ccc(-c2cccc([N+](=O)[O-])c2)o1)c1[nH]c2ccc(Br)cc2c1-c1ccccc1,-44.9% (active)
20,O=C(c1ccc(Cl)cc1)C1[C@H](c2ccccc2Br)[C@@H](c2ccccc2)NC12C(=O)Nc1ccc(Br)cc12 (stereo partly drawn),-36% (active)
21,O=C(c1ccc(Cl)cc1)C1[C@H](c2ccccc2Br)[C@@H](c2ccccc2)NC12C(=O)Nc1ccccc12 (stereo partly drawn),-16% (active)
22,O=C(Nc1cc(Cl)cc(Cl)c1)Nc1cc(Cl)cc(Cl)c1,-20.9% (active)
23,CC(C)C1=C[C@@]23CC[C@@H]4[C@](C)(CCC[C@]4(C)C(=O)NCc4ccccc4)[C@H]2C[C@@H]1[C@H]1C(=O)CCC(=O)[C@H]13,81.7% (inactive)
24,COc1ccc(Nc2nc(N)n(Cc3cccc(Br)c3)n2)cc1,31.9% (inactive)
25,O=S(=O)(Nc1ncccn1)c1ccc(-n2c(-c3ccc(Br)cc3)nc(-c3ccccc3)c2-c2ccccc2)cc1,41.8% (inactive)
26,Clc1cccc(N/N=C/c2c[nH]c3ccccc23)n1,30.4% (inactive)
27,COc1ccc2c(c1)N=C(C(=O)O)/C2=C/c1sc(Nc2ccc(O)cc2)nc1O,95.9% (inactive)
28,CCCCCc1ccc(S(=O)(=O)N(C(C)=O)c2cc(-c3csc(N(C)C(C)=O)n3)ccc2N2CCN(C)CC2)cc1,-52.5% (active)
